Source: PubChem BioAssay (NCI)
This is part of a sample that, as a whole, favours compounds with a hit. Of some 79,000 tested, about 15% had one in any assay. Values without a mark were called inactive. Active and inactive are the calls of the source. No stated cut-off is given here; in the data, active means growth inhibition above about 70%; inactive means the rest.

Test: NCI Yeast Anticancer Drug Screen. Data for the rad52 strain (AID 147);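 further: 0% = growth of vehicle-treated control cultures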
Details: S. cerevisiae rad52 mutant growth inhibition, active compounds read high
Method: Growth inhibition of yeast strains with defined genetic alterations is measured as a screen for potential anti-cancer activity. Selected strains with alterations in DNA damage repair or cell cycle control were exposed to compounds and growth inhibition was measured relative to vehicle treated controls. The strain used in this assay is rad52

SMILES | growth inhibition (at 1.2 µM) [%] | growth inhibition (at 3.7 µM) | growth inhibition (at 11.0 µM) | growth inhibition (at 33.0 µM) | growth inhibition (at 100.0 µM)
COc1ccc(N=c2cc(-c3ccccc3)oc3ccccc23)cc1 | 1 | 2% | 1% | -1% | -3%
O=C(CCSC1=NCCCN1)c1ccc(F)cc1 | -38 | -55% | -53% | 58% | 99% (active)
COc1cc([C@@H]2c3cc4c(cc3[C@@H](NC(=O)NO)[C@H]3COC(=O)[C@H]23)OCO4)cc(OC)c1O | -2 | 2% | 10% | 48% | 88% (active)
CC1(c2ccccc2)O[C@@H]2C[C@H]3[C@@H]4CCC5=CC(=O)C=C[C@]5(C)[C@@]4(F)[C@@H](O)C[C@]3(C)[C@]2(C(=O)CO)O1 (stereo not given in full) | -3 | -2% | 6% | 62% | 98% (active)
O/N=c1/ccn(O)c2ccccc12 | 49 | 91% (active) | 95% (active) | 96% (active) | 95% (active)
CCC(OC(C)=O)C1CC(C(C)C)CCC1C (stereo not given) | 1 | 2% | 4% | -73% | 22%
CN(C)CCNC(=Cc1ccc2ccccc2[n+]1C)NCCN(C)C | 0 | 0% | 0% | -1% | -2%
CCOP(=O)(OCC)/C(C#N)=C/c1cccc(Oc2ccccc2)c1 | -17 | -14% | 60% | 95% (active) | 96% (active)
